Assay results as given in PubChem BioAssay (NCATS).
Records with an inconclusive call do not appear. Activity calls are given as the source filed them. Unless noted, no rule for the calls is given here.

How the values were obtained:
[1] = qHTS assay for cell viability of HEK293 cells (AID 743288; active = well fitted cell-killing curve with a large enough effect; also: % is scaled to controls: 0 for no effect and ±100 for the full control effect; nearly all actives have a fitted effect of over 50% in size); details: ATP luminescence (CellTiter-Glo), 18 h, stronger effect = lower value
Outline: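 Steps: plate 2,000 parental HEK293 cells per well; incubate ≥5 h, 37 C; add compounds in DMSO; incubate 18 h, 37 C; add CellTiter-Glo; wait 30 min at room temperature; read luminescence.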

[2] = qHTS assay for cell viability of the p53RE-bla HCT-116 cell line (AID 743292; active = well fitted cell-killing curve with a large enough effect; also: % is scaled to controls: 0 for no effect and ±100 for the full control effect; nearly all actives have a fitted effect of over 55% in size); details: p53RE-bla HCT-116 viability, ATP luminescence, 16 h; series mostly up to 95 µM
Outline: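 Intracellular ATP of p53RE-bla HCT-116 cells measured by luciferase luminescence following 16 h compound incubation at 37 C; DMSO-only wells served as vehicle controls.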

[3] = target: Nuclear receptor subfamily 1 group I member 2 (Rattus norvegicus) (UniProt Q9R1A7); assay: qHTS assay for small molecule activators of the rat pregnane X receptor (rPXR) signaling pathway (AID 651751); details: rPXR reporter cells, luciferase (One-Glo), 24 h; also: 0% is about no effect
Nuclear receptor subfamily 1 group I member 2 (Rattus norvegicus), sequence (Q9R1A7 whole entry, looked up): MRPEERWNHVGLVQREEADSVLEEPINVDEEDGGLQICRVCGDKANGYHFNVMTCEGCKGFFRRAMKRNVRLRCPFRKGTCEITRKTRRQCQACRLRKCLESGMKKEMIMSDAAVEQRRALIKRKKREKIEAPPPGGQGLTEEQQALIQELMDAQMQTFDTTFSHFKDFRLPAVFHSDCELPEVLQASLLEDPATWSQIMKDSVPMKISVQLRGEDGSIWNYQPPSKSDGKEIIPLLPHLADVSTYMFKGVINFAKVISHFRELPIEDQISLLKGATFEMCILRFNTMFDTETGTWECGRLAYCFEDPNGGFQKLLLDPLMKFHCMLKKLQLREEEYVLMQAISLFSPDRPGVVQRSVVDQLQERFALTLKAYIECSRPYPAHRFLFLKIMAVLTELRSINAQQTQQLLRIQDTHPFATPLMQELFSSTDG

[4] = qHTS assay for small molecule activators of the human pregnane X receptor (PXR) signaling pathway (AID 720659); details: DPX-2 HepG2 CYP3A4-luciferase, 24 h; series mostly up to 92.3 µM; also: 0% is about no effect

O=Cc1ccc(C(=O)O)cc1
inactive: max response [1] -0.895% | Potency [2] | max response [3] -2.3% | outcome [4]

Cc1nc2ccc(Cl)cc2[nH]1
inactive: max response [1] 5.07% | Potency [2] | max response [3] -1.68% | outcome [4]

C/C(C=O)=C/c1ccccc1
inactive: max response [1] 5.25% | Potency [2] | max response [3] 2.25% | outcome [4]

OC1CCCC1
inactive: max response [1] 3.74% | Potency [2] | max response [3] -2.46% | outcome [4]

CC(=O)Nc1ccc(N)cc1
inactive: max response [1] -3.85% | Potency [2] | max response [3] 9.42% | outcome [4]

O=Cc1ccc(CO)o1
inactive: max response [1] 6.14% | Potency [2] | max response [3] 1.25% | outcome [4]
